Experimental findings from PubChem BioAssay AID686978 (National Center for Advancing Translational Sciences (NCATS), 2013) are described below.

Screen size: about 420,000 compounds; about 64,000 (15%) were called active. Another 27% or so got no clear call; they are omitted. Only a sample is shown. Unmarked numbers belong to inactive results. Calls follow the shape of the dose curve; as a rule, active = well fitted inhibition curve with a large enough effect; inconclusive = small, poorly fitted or top-dose-only effect; inactive = flat fitted curve, though single readings scatter.
% is scaled to controls: 0 for no effect and ±100 for the full control effect; potency is read from the fitted curve at half-maximal effect.

This assay in a line: qHTS for Inhibitors of human tyrosyl-DNA phosphodiesterase 1 (TDP1): qHTS in cells in absence of CPT. Also: nearly all actives have a fitted effect of over 55% in size. The following applies: DT40 Tdp1-/- hTDP1 cells, no CPT, ATP luminescence, 48 h; activity change, negative = growth inhibition: at 46.2 µM (top of the series). Put shortly: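 Camptothecin absent (DMSO only). Human TDP1-complemented DT40 knockout cells, 400 cells/well, 37 °C for minimum 48 hr; ATP measured via CellTiter-Glo, 30 min dark incubation, luminescence.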
On the technique in general: In qHTS, concentration-response curves come from the screen itself.
`Cc1cc2ccccc2n1CCC(=O)O`: the “activity change, negative = growth inhibition” value was 7.92%.

Regarding `COc1ccc(C)cc1NC(=O)NCCCCc1ccccc1`, the “activity change, negative = growth inhibition” value was 12.6%.

Regarding `Cc1cccc(-n2cc(CN3CCN(C(=O)c4ncn[nH]4)CC3)c(-c3cccc(F)c3)n2)c1`, the “activity change, negative = growth inhibition” value was -1.1%.

Consider `O=C(COC(=O)Cn1cnc2ccccc2c1=O)NCc1ccccc1Cl`, for which the “activity change, negative = growth inhibition” value was 2.41%.

Turning to `COc1ccc2oc(=O)c(C(=O)N3CCN(c4ccccc4F)CC3)cc2c1`, the “activity change, negative = growth inhibition” value is -20%.

Turning to `Cn1c(CSCC(=O)Nc2ccccc2)nnc1SCc1ccccc1`, the “activity change, negative = growth inhibition” value was -16.4%.

As to `Cc1cc(C(=O)NNC(=O)CCC2CCCCC2)c(C)o1`, the “activity change, negative = growth inhibition” value was 4.76%.

For `CC(C)NC(=O)C(=O)NCCN1CCN(S(=O)(=O)c2ccc(Cl)cc2)CC1`, the “activity change, negative = growth inhibition” value was -1.35%.

For the molecule `CSc1ncnc2sc(C)c(C)c12`, the “activity change, negative = growth inhibition” value was -11.7%.

Turning to `CCOC(=O)C1CCN(S(=O)(=O)c2c(C)noc2C)CC1`, the “activity change, negative = growth inhibition” value was 21.5%.

With `O=C(Cc1ccc(Cl)cc1)NC1CCS(=O)(=O)C1` (centres undefined), the “activity change, negative = growth inhibition” value is 12.7%.

For the molecule `O=C(NCCc1ccccc1)C(=O)NCC1OCCN1S(=O)(=O)c1cccs1` (centres undefined), the “activity change, negative = growth inhibition” value was -12%.

On to `O=C(CC1SC(N2CCOCC2)=NC1=O)Nc1ccccc1F` (centres undefined), for which the “activity change, negative = growth inhibition” value was -6.39%.

On to `CC1CCCCN1S(=O)(=O)c1ccc(S(=O)(=O)N(CC(=O)Nc2ccccc2)Cc2cccs2)cc1` (centres undefined), for which the Potency is 25.9 µM (active).

As for `CCC(CC)NC(=O)/C=C/c1cccc([N+](=O)[O-])c1`, the “activity change, negative = growth inhibition” value was -26.5%.

As for `Cc1cccc(NC(=O)CN2C(=O)c3ccccc3C2=O)c1C`, the “activity change, negative = growth inhibition” value was 1.62%.

For `NNC(=O)CNC(c1ccccc1)c1cc(Cl)ccc1NC(=O)c1ccccc1` (centres undefined), the “activity change, negative = growth inhibition” value was -9.24%.

`CCN1C(=NCc2ccc(OC)cc2)N[C@@H](CCc2ccccc2)[C@H](C(=O)NCc2ccc(OC)cc2)[C@H]1C`: the Potency was 9.2 µM (active).

For `COc1ccc(-c2cn(-c3ccc(OC)cc3)c(=S)[nH]2)cc1`, the Potency was 18.4 µM (active).

On to `CC(=O)Nc1ccccc1OC(=O)N1CCOCC1`, for which the “activity change, negative = growth inhibition” value was 3.24%.

Regarding `COC(C[C@H](O)CC(=O)[C@@H](C)OCc1ccccc1)OC`, the “activity change, negative = growth inhibition” value was -3.29%.

`COc1ccc(NS(=O)(=O)c2cc(NC(=O)C3CCCCC3)ccc2N2CCOCC2)cc1`: the Potency is 13 µM (active).

Turning to `CCOc1ccc(CCNC(=O)Cn2nc(CC)n3c(cc4sc(CC)cc43)c2=O)cc1OCC`, the “activity change, negative = growth inhibition” value is -19.3%.

Consider `CCOc1ccc(-c2nonc2NC(=O)c2oc3ccc(C)cc3c2C)cc1OCC`, for which the “activity change, negative = growth inhibition” value was -16.5%.

For `Oc1cccc2ccc(/C=C/c3ccc(Br)s3)nc12`, the Potency is 0.082 µM (active).

Turning to `COC(=O)CSc1nnc(-c2cccnc2)o1`, the “activity change, negative = growth inhibition” value is -7.69%.

With `O=c1c2ccccc2nc2n1C(CSCc1ccccc1)CS2` (centres undefined), the Potency is 6.51 µM (active).

Turning to `CCOC(=O)C1=NN(c2ccc(Cl)cc2)/C(=C/C2=NCCc3cc(OC)c(OC)cc32)S1`, the “activity change, negative = growth inhibition” value is -3.61%.

For `O=C(Nc1ccc(Cl)cc1)C1Cc2c(-c3ccc4c(c3)OCO4)ccnc2O1` (centres undefined), the Potency is 20.6 µM (active).

Turning to `Cc1ccn(CC(=O)N2N=C(C(F)F)CC2(O)C(F)F)n1` (centres undefined), the “activity change, negative = growth inhibition” value was -0.589%.

As for `COc1cc(-c2nnc(NC(=O)CS(=O)(=O)c3ccc(Cl)cc3)o2)cc(OC)c1OC`, the “activity change, negative = growth inhibition” value is 4.37%.

Take `CCC(=O)N(Cc1ccccc1)c1ccccn1`: the “activity change, negative = growth inhibition” value is 1.24%.

`CCN(C(=O)COC(=O)c1c(C)nn(-c2ccccc2)c1Cl)c1c(N)n(Cc2ccccc2)c(=O)[nH]c1=O`: the “activity change, negative = growth inhibition” value was 18.7%.

On to `CCC(=NC1CC(C)(C)NC(C)(C)C1)C1=C(O)CC(C)(C)CC1=O`, for which the Potency entry was “inactive”.

With `CCOc1ccccc1N(CC)C(=O)c1cc2ccc3cccnc3c2[nH]1`, the Potency was 5.8 µM (active).

On to `C/C(COc1ccccc1)=N\NC(=O)c1nnn(-c2nonc2N)c1-c1ccc(C)cc1`, for which the “activity change, negative = growth inhibition” value was -14.1%.

As to `Oc1ccc(-c2[nH]ncc2-c2nc3ccccc3s2)c(O)c1`, the “activity change, negative = growth inhibition” value was 10.6%.

As for `COc1cccc(CNC(=O)C2CCN(S(=O)(=O)c3ccc4c(ccn4C)c3)CC2)c1`, the “activity change, negative = growth inhibition” value was 1.01%.

On to `CC(=O)N1CCN(C(=O)c2cccc(S(=O)(=O)Nc3ccc(C)cc3)c2)CC1`, for which the “activity change, negative = growth inhibition” value was -4.18%.

As for `Cc1ccc(NC(=O)c2ccccn2)cc1S(=O)(=O)N1CCOCC1`, the “activity change, negative = growth inhibition” value was -6.82%.

As for `CCC(C)(C)C1CCC(=NNC(=O)c2ccc(Br)o2)CC1` (centres undefined), the “activity change, negative = growth inhibition” value was -31.9%.

On to `O=c1[nH]c2ccccc2n1C1CCN(CCOc2ccccc2)CC1`, for which the Potency is 4.11 µM (active).

As to `N#Cc1cnn2cc(CCN3CCOCC3)c(-c3ccc(F)cc3)nc12`, the “activity change, negative = growth inhibition” value is -6.51%.

As for `Cc1cc(C)cc(NC(=O)COC(=O)c2cc(C)oc2C)c1`, the “activity change, negative = growth inhibition” value was 4.9%.

In the case of `CNC(=O)CSc1nnnn1-c1ccc(C)cc1C`, the “activity change, negative = growth inhibition” value is -5.97%.

In the case of `O=C(NC1CCCCC1)C(c1cc2ccccc2o1)n1c(=O)c(-c2ccco2)nc2ccccc21` (centres undefined), the Potency is 16.4 µM (active).

Turning to `CCCCc1nccn1CCn1ccnc1CCCC`, the “activity change, negative = growth inhibition” value was -3.8%.

Take `COc1ccc(C2/C(=C(/O)c3ccccc3)C(=O)C(=O)N2C)c(OC)c1` (centres undefined): the “activity change, negative = growth inhibition” value is -1%.

For `O=C(CN1C(=O)COc2ccccc21)NCCN1CCc2ccccc2C1`, the “activity change, negative = growth inhibition” value is 4.11%.
